Structures are written as SMILES.

The experiment has as its system Vero E6 infected with SARS-CoV-2. As to the kind of experiment: inhibition of SARS-CoV-2 cytopathic effect; higher = more antiviral protection, active = above 15. As to conditions: 1 nM; 48 h.
As for `CS(=O)(=O)c1ccc(Cn2c3c(c4cc(F)cc(F)c42)CCCC3CC(=O)O)cc1` (stereo not drawn), the “inhibition of SARS-CoV-2 cytopathic effect” value (shortened to “inhibition”) was 0.13% (inactive).

For the compound `COc1ccc(CC(C)NCC(O)c2ccc(O)c(NC=O)c2)cc1` (stereo not drawn) [formoterol], the “inhibition” value is 0.12% (inactive).

Consider `Brc1ccc(NC2C3CC4CC(C3)CC2C4)cc1` (stereo not drawn) [bromantan], for which the “inhibition” value was -1.24% (inactive).

Consider `O=[N+]([O-])c1cc(Cl)ccc1S(=O)(=O)N1CCN(Cc2ccccc2)CC1`, for which the “inhibition” value was 2.15% (inactive).

For `c1cc(Nc2cc(C3CC3)n[nH]2)nc(Nc2ccc3[nH]cnc3c2)n1`, the “inhibition” value is -2.31% (inactive).

For the compound `Oc1cc2c(cc1O)[C@@H]1c3ccc(O)c(O)c3OC[C@]1(O)C2` [hematoxylin], the “inhibition” value is 1.9% (inactive).

Turning to `C=CC1=C(C)C2=CC3=NC(=C(CC(=O)O)C4=NC(=C(C)C4=C(O)O)C=c4[nH]c(c(C)c4CC)=CC1=N2)C(CCC(=O)O)C3C` (stereo not drawn) [chlorophyllin], the “inhibition” value was -0.57% (inactive).

Consider `CC(C)COc1ccc(CNC(=O)N(Cc2ccc(F)cc2)C2CCN(C)CC2)cc1` [pimavanserin], for which the “inhibition” value was -1.81% (inactive).

Turning to `CCCCc1ccc(O)cc1O` [rucinol], the “inhibition” value was -2.6% (inactive).

As to `CC(C)(N)CC12CC3CC(CC(C3)C1)C2` [somantadine], the “inhibition” value was -2.05% (inactive).

Regarding `O=C1CN(/N=C/c2ccc([N+](=O)[O-])o2)C(=O)N1` [nitrofurantoin], the “inhibition” value was -0.06% (inactive).

As for `Cc1c(CC(C)(C)C(=O)O)n(Cc2ccc(Cl)cc2)c2ccc(F)cc12`, the “inhibition” value was 3.46% (inactive).

As for `C[C@@H]1[C@H](O)[C@@H](C)/C=C/C=C/C=C/C=C/C=C/C=C/C=C/[C@H](O[C@@H]2O[C@H](C)[C@@H](O)[C@H](N)[C@@H]2O)C[C@@H]2O[C@](O)(C[C@@H](O)C[C@@H](O)[C@H](O)CC[C@@H](O)C[C@@H](O)CC(=O)O[C@H]1C)C[C@H](O)[C@H]2C(=O)O` [amphotericin-b], the “inhibition” value is -1.34% (inactive).

The values above are taken from the supplement of paper PMC13380429.
